The record followed here is ChEMBL document CHEMBL3988442, “University of Dundee, Small-Polar-MMV Screening Library” (2021).

For some assays here: Results with a measured potency or affinity are listed apart.

What all share (set-up): scale not given: direction of the effect not stated beside the values
Experiment [1] has as its target Protein translocase subunit SecA (Escherichia coli (strain K12)) (UniProt P10408). Put plainly: Assay to Identify E. coli SecA ATPase Inhibitors. Conditions: 30 µM. The format is functional.
The target of experiment [2] is T1, Ubiquitin-activating enzyme e1, putative (Leishmania donovani (strain BPK282A1)) (UniProt E9BSI1).
T1 sequence (whole entry): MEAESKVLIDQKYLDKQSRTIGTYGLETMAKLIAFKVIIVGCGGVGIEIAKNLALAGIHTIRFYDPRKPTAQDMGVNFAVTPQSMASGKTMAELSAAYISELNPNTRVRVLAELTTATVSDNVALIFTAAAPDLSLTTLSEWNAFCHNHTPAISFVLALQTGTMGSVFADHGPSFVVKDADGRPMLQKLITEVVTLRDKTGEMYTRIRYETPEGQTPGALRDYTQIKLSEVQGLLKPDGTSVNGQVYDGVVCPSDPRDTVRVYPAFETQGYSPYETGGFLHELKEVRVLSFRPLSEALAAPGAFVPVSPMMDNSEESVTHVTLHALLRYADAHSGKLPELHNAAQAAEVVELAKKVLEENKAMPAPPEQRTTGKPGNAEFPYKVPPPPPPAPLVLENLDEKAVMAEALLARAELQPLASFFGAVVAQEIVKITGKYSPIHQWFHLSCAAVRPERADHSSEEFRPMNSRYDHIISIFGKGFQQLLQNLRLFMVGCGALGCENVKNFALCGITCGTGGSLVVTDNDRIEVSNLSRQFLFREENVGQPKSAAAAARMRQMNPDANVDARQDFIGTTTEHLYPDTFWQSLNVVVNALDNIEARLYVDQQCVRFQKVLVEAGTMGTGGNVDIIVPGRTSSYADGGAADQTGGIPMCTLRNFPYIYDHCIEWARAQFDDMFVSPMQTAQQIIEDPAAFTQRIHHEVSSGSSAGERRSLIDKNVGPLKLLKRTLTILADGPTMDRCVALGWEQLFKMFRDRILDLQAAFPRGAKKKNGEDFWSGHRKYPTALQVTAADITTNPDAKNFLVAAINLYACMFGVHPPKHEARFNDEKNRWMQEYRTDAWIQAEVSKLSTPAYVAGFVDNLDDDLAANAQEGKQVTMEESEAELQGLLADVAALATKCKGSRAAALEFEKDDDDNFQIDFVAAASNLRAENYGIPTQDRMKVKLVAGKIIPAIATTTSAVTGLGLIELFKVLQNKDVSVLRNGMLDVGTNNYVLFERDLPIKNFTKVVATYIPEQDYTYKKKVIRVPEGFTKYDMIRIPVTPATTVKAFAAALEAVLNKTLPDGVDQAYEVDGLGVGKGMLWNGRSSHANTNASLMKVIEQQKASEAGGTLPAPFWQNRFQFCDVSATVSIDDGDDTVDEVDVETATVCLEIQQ
In words: Leishmania donovani Ubiquitin Activating Enzyme (LdE1). The experiment is classed as functional. Conditions: 30 µM.

Experiment [3] deals with Sialic acid-binding Ig-like lectin 9 (Homo sapiens) (UniProt Q9Y336). Put plainly: Hs-Siglec9 ALPHAscreen SOP 20170721. Conditions: 10 µM.
Chain of Sialic acid-binding Ig-like lectin 9 (Homo sapiens) (Q9Y336 whole entry): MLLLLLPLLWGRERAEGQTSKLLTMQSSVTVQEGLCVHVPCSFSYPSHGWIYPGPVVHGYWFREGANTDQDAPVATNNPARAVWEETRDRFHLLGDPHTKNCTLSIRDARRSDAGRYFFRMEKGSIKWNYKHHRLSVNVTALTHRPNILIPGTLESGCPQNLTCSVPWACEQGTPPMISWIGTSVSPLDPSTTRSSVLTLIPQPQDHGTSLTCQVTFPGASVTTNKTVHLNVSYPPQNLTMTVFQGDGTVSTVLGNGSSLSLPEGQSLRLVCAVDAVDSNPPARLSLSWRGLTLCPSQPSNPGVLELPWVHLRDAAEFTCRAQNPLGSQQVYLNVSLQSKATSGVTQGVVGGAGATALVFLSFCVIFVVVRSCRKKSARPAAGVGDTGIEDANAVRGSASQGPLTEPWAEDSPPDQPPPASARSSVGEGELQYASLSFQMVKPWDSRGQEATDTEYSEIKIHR
Another experiment concerns Trypanosoma cruzi. Put plainly: Trypanosoma cruzi phosphomannomutase and mannose-1-phosphate guanylyltransferase assay. The format is functional. Conditions: 10 µM.
Experiment [4] concerns the target T2, Arginase-2, mitochondrial (Homo sapiens) (UniProt P78540).
T2 sequence (whole entry): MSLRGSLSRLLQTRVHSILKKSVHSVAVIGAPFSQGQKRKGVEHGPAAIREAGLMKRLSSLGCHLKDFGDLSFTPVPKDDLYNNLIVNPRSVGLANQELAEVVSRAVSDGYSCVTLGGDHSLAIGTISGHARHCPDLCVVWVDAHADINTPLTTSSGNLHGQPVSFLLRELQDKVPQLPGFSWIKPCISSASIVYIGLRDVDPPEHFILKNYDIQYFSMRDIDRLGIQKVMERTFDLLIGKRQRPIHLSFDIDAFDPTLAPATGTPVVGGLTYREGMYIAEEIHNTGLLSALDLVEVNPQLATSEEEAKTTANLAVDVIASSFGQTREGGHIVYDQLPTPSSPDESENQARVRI
In words: in vitro enzyme assay to detect the production of urea directly proportional to the activity of Arginase II. Further: in the data most compounds retested in dose-response had high values. The format is functional. Conditions: 33.3 µM.

Experiment [5] addresses T3, Proteasome subunit beta (Trypanosoma cruzi) (UniProt O96673).
T3 sequence (whole entry): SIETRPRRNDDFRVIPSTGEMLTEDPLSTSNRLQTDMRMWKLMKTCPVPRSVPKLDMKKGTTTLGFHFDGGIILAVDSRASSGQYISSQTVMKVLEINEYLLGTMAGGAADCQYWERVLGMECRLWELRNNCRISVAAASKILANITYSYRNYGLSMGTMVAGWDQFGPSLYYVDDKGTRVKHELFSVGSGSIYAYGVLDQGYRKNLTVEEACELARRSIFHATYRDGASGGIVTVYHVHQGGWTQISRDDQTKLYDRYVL
In words: Trypanosoma cruzi proteasome chymotrypsin-like activity (TcProtChymo) assay. Further: in the data most compounds retested in dose-response had high values. Conditions: 9.37 µM. The format is functional.

The species named for the next experiment is Homo sapiens. In words: To identify inhibition of the IFN signalling (Jak-Stat) pathway via expression of an eGFP reporter gene under the control of an IFN-stimulated response element (ISRE) containing MxA promoter. The format is functional. Conditions: 30 µM. (In general: In a reporter assay the amount or activity of a reporter protein is the signal.)

Experiment [6] deals with T4, Tyrosyl-tRNA synthetase, putative (Trypanosoma cruzi (strain CL Brener)) (UniProt Q4DSP6).
T4 sequence (whole entry): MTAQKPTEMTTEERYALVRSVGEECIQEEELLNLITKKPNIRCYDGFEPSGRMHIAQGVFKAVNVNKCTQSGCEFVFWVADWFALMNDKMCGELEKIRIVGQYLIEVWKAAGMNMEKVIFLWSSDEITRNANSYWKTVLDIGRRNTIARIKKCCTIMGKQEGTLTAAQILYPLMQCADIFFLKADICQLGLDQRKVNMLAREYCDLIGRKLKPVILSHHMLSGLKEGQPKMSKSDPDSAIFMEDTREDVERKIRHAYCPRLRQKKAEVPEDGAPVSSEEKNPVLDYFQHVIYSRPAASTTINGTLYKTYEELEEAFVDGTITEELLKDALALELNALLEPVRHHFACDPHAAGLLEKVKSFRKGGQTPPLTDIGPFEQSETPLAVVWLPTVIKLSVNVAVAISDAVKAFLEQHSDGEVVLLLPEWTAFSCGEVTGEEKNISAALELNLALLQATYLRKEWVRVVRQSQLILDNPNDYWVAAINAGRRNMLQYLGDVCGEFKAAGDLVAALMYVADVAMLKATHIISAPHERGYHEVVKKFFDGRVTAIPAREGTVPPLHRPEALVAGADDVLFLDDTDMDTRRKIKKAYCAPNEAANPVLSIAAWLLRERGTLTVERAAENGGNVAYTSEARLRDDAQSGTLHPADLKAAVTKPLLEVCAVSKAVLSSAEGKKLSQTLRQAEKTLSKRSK
Put plainly: Trypanosoma cruzi tyrosyl tRNA synthetase (TcYRS) _High Tyrosine SOP. Further: in the data most compounds retested in dose-response had high values. Particulars: 30 µM. The experiment is classed as functional.

Experiment [7] has as its target T4, Tyrosyl-tRNA synthetase, putative (Trypanosoma cruzi (strain CL Brener)). In words: Trypanosoma cruzi tyrosyl tRNA synthetase (TcYRS) SOP. The experiment is classed as functional. Particulars: 30 µM.
The target in experiment [8] is Chromo domain-containing protein 1 (Saccharomyces cerevisiae (strain ATCC 204508 / S288c) (Baker's yeast)) (UniProt P32657). Put plainly: ScCHD-1 Enzyme Inhibition Assay. Further: in the data most compounds retested in dose-response had high values. Conditions: 30 µM. The experiment is classed as functional.
Chain of Chromo domain-containing protein 1 (Saccharomyces cerevisiae (strain ATCC 204508 / S288c) (Baker's yeast)) (P32657 whole entry, the tested form may be a part): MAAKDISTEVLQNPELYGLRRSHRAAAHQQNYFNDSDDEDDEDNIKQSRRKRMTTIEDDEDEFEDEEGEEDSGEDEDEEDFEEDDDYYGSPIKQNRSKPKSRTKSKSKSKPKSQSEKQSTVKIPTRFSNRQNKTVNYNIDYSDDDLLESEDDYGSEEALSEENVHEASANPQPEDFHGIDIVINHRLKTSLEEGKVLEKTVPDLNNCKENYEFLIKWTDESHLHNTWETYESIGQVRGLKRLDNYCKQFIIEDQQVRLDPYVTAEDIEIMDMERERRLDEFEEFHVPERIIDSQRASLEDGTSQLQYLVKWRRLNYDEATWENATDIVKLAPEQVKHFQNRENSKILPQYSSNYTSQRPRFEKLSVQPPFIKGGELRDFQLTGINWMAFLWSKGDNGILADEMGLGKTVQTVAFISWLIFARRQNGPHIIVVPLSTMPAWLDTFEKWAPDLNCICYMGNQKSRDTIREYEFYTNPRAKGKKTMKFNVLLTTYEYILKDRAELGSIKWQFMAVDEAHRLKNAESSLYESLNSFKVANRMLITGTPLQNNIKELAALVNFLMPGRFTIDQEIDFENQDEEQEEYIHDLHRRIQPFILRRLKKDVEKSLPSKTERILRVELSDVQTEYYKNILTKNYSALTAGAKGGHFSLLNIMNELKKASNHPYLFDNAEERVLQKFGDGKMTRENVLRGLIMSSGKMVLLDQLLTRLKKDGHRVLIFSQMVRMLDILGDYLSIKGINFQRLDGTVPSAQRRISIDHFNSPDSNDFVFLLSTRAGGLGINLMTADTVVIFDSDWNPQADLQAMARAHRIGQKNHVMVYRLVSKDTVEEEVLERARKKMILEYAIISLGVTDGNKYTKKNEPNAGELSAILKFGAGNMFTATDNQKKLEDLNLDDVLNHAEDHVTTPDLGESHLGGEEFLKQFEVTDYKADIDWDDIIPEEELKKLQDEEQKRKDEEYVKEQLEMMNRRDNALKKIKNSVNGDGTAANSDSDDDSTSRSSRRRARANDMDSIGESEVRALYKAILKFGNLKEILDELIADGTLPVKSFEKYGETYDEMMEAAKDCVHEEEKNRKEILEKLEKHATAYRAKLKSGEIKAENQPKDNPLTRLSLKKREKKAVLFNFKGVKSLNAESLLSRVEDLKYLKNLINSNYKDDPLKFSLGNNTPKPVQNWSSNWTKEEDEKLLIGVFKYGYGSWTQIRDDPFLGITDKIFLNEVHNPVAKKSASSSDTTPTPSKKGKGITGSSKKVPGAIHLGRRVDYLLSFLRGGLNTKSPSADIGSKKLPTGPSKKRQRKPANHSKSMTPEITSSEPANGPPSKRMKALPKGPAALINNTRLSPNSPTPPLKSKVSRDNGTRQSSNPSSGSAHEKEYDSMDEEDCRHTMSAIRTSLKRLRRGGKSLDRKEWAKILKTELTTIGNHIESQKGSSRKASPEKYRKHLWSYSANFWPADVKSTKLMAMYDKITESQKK

Chain of Protein translocase subunit SecA (Escherichia coli (strain K12)) (P10408 whole entry): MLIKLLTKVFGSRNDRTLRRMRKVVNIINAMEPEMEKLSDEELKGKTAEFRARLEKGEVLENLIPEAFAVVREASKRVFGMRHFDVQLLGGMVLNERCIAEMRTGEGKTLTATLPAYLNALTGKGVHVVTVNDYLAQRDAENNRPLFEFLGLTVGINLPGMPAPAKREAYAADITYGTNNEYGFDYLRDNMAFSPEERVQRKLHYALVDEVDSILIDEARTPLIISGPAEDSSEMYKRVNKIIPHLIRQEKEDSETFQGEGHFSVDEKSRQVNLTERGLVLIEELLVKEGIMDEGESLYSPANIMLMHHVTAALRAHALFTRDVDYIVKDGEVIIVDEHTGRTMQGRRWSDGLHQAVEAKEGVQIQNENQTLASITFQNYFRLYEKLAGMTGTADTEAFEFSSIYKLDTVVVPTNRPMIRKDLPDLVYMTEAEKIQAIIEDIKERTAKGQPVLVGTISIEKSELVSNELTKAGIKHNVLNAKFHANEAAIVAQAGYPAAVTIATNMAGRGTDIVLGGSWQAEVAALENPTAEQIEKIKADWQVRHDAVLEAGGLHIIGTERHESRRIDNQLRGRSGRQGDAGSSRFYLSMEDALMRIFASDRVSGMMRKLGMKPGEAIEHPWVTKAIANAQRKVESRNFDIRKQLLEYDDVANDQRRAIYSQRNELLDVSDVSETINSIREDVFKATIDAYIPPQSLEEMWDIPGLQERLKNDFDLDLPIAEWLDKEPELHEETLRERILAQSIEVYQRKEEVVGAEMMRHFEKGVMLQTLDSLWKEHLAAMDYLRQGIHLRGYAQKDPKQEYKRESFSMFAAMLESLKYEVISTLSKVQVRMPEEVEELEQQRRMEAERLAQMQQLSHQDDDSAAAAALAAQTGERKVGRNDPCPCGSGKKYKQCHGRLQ

Regarding `CCc1[nH]ncc1C(=O)N1CCCC(n2nc(C)nc2C)C1` (stereo not given), the Percent Effect in [1] is -6.31%; in experiment [2] it was 2.56%; in experiment [3], -8.9%; in the experiment on Trypanosoma cruzi, 11.9%; in experiment [4], -1.23%; in [5] it was 2.82%. Further, the Percent Effect in the experiment listed under Homo sapiens was 7.13%; in [6] it was 0.478%; in experiment [7], 8.43%; in [8], -10.4%.
As to `CN1CCC(c2ncc3c(n2)CCN(C(=O)CC2C=CCC2)C3)CC1` (stereo not given), the Percent Effect is 1.34% in experiment [1]; 14.7% in [2]; -4.21% in [3]; -1.58% in the experiment with Trypanosoma cruzi; 3.1% in experiment [4]; 9.03% in experiment [5]. Besides, the Percent Effect was 7.04% in the experiment listed under Homo sapiens, 12.7% in experiment [6], 22.5% in experiment [7] and -23.1% in experiment [8].
With `CN1CC(c2ccccc2)CC12CCN(C(=O)c1cncc(Cl)c1)CC2` (stereo not given), the Percent Effect in experiment [1] was -4.25%; in experiment [2], 5.41%; in [3], 3.4%; in the experiment with Trypanosoma cruzi, -0.679%; in experiment [4], 0.35%; in experiment [5] it was 12.3%. The Percent Effect in the experiment filed under Homo sapiens was 12.2%; in [6] it was 7.98%; in experiment [7] it was 14.6%; in experiment [8], -5.7%.
For the compound `COC(=O)c1cccn1C1CCN(Cc2ccccc2)CC1`, the Percent Effect was 0.208% in experiment [1]; 7.79% in experiment [2]; 10% in experiment [3]; 2.05% in the experiment on Trypanosoma cruzi; -10.9% in experiment [4]; 6.49% in experiment [5]. Besides, the Percent Effect was 16.2% in the experiment listed under Homo sapiens, 3.92% in experiment [6], 11.8% in [7] and -3.52% in experiment [8].
Turning to `Cn1cc(CN2CCCC23CCN(C(=O)c2cccn2C)CC3)cn1`, the Percent Effect in experiment [1] was -1.03%; in experiment [2], -6.49%; in experiment [3], -3.73%; with Trypanosoma cruzi, -0.876%; in experiment [4], -2.43%; in experiment [5] it was -0.441%. Moreover, the Percent Effect in the experiment filed under Homo sapiens was -15.7%; in [6] it was -0.526%; in experiment [7], 0%; in experiment [8], -0.154%.
For `CCc1nc(C2CCCN2C(=O)c2nc(C)n3ccccc23)no1` (stereo not given), the Percent Effect in [1] was -0.63%; in [2], 2.67%; in [3] it was -0.749%; in the experiment on Trypanosoma cruzi, -5.02%; in [4], 4.43%; in [5], 3.65%. In addition, the Percent Effect is 15% in the experiment filed under Homo sapiens, 4.74% in [6], 5.13% in [7] and -15.8% in experiment [8].
With `CCN1CCC2(C=C(C(=O)NC3CC3)c3ccccc32)CC1`, the Percent Effect was 2.3% in experiment [1]; 6.49% in experiment [2]; -1% in experiment [3]; 1.13% in the experiment on Trypanosoma cruzi; 0% in [4]; -2.49% in [5]. Besides, the Percent Effect was -10.8% in the experiment filed under Homo sapiens, -0.966% in [6], 2.5% in [7] and -3.59% in experiment [8].
Turning to `CC(C)(C)c1n[nH]c(C2CN(C(=O)c3ccsc3)CCO2)n1` (stereo not given), the Percent Effect was -1.88% in experiment [1]; 7.69% in [2]; 5.72% in experiment [3]; 0.657% with Trypanosoma cruzi; 0.82% in experiment [4]; 3.33% in [5]. For the same compound, the Percent Effect was -15.3% in the experiment listed under Homo sapiens, 2.39% in experiment [6], 13.2% in experiment [7] and 2.07% in experiment [8].
Regarding `CN(C)c1ccc(NC(=O)NCc2ccccn2)cn1`, the Percent Effect was -1.7% in experiment [1]; 20.8% in experiment [2]; -3.66% in [3]; -3.92% in the experiment with Trypanosoma cruzi; -0.205% in experiment [4]; 11.9% in [5]. In addition, the Percent Effect was -8.9% in the experiment listed under Homo sapiens, 5.88% in [6], 18.8% in experiment [7] and -9.39% in experiment [8].
As for `Cc1cccc(CN2CCc3nnc(CO)n3CC2)n1`, the Percent Effect in experiment [1] is -0.433%; in [2], 19.5%; in [3] it was -0.362%; in the experiment on Trypanosoma cruzi it was 0%; in experiment [4], 1.37%; in experiment [5] it was 13%. Also, the Percent Effect is 16.8% in the experiment filed under Homo sapiens, 9.66% in [6], 15% in [7] and -7.15% in [8].
With `O=C(NCCO)c1ccn(-c2ccc3ccccn23)n1`, the Percent Effect in [1] was -3.79%; in [2], -32.5%; in [3], -8.91%; in the experiment with Trypanosoma cruzi it was 3.99%; in experiment [4] it was -8.5%; in experiment [5], 19.1%. Further, the Percent Effect in the experiment listed under Homo sapiens was 7.26%; in experiment [6] it was 11.1%; in experiment [7] it was -2.56%; in experiment [8], -0.759%.
